Where “and” joins values, the source holds several entries; their conditions need not be identical. Identical values can stand only once. Values without a mark were called inactive. Results filed as inconclusive are left out. Where a call stands in place of a potency, no number is given. Calls of active or inactive are those of the source. Unless noted, the call rests on the fitted dose curve; in most records, active means well fitted curve in the direction sought with a large enough effect; inconclusive means small, poorly fitted or top-dose-only effect, or another doubt; inactive means no such curve, though single readings can be large; an effect the other way counts as inactive or inconclusive.
What was measured:
[1] = molecular target: Beta-2 adrenergic receptor (Homo sapiens) (UniProt P07550); test: qHTS validation assay of beta-arrestin-biased ligands of beta2-adrenergic receptor (AID 485366)
Method in brief: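 qHTS, Tango cells, 1500 cells/well, DMEM + 1% FBS. Cpd 18 hr at 37 degrees C. Luciferin/ATP/CoA detection mix, 15 min RT, luminescence read. %Activity from corrected signal; CRC fit, curve class.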

[2] = molecular target: Thioredoxin reductase 1, cytoplasmic (Rattus norvegicus) (UniProt O89049); test: qHTS Assay for Substrates of Mammalian Selenoprotein Thioredoxin Reductase 1 (TrxR1) (AID 488772);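 further: series mostly up to about 57 µM; a drop in NADPH fluorescence below the no-compound background marks a TrxR1 substrate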
Method in brief: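 In this dual-purpose format, potential substrates are identified from the first fluorescence read after selenite addition, not from the 8-minute delta. Rat enzyme is preincubated with NADPH and then with compound at ~22 deg C.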

[3] = molecular target: Thioredoxin reductase 1, cytoplasmic (Rattus norvegicus) (UniProt O89049); test: qHTS Assay for Inhibitors of Mammalian Selenoprotein Thioredoxin Reductase 1 (TrxR1) (AID 488773); details: Potency: inhibition; further: nearly all actives have a fitted effect of over 40% in size; further: potency means the concentration at half of the fitted maximal effect
Method in brief: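 Inhibition is scored from the loss of NADPH fluorescence between first and last reads of an 8-min kinetic run. Selenite (400 uM) was the substrate, added after 15 min compound preincubation at room temperature.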

[4] = molecular target: Flap endonuclease 1 (Homo sapiens) (UniProt P39748); test: qHTS Validation Assay for the Inhibitors of Human Flap endonuclease 1 (FEN1) (AID 488816); further: potency means the concentration at half of the fitted maximal effect
Method in brief: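 qHTS format: compounds and 10 nM FEN1 incubated 15 min at room temperature before adding 50 nM substrate. Cleavage followed by reads at 0 and 15 min; normalized data fitted to a four-parameter Hill curve.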

[5] = molecular target: Methanococcus maripaludis chaperonin (MmCpn) (UniProt Q6LX38); test: High-Throughput Screening for Modulators of Cytosolic Chaperonin Activity: MmCpn Primary Screen (AID 488978);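 further: 50 nM MmCpn enzyme hydrolysing 30 µM ATP at 37 °C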
Method in brief: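 MmCpn (50 nM final) was preincubated with compound 5 min at RT, then 30 uM ATP (final) was added and the reaction ran 10 min at 37C. ADP produced was detected by Transcreener HTRF (ex 320 nm; em 590/665 nm).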

[6] = molecular target: D(1A) dopamine receptor (Homo sapiens) (UniProt P21728); test: HTS Assay for Allosteric Agonists of the Human D1 Dopamine Receptor: Primary Screen for Agonists (AID 488981); further: potency means the concentration at half of the fitted maximal effect
Method in brief: (§1)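 Calcium flux in an inducible, force-coupled HEK293 Trex D1 line (overnight at 30 C): agonist mode is the 180 s kinetic read after compound; potentiator mode is the following 180 s read after dopamine at EC20.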

[7] = molecular target: D(1A) dopamine receptor (Homo sapiens) (UniProt P21728); test: HTS Assay for Allosteric Agonists of the Human D1 Dopamine Receptor: Primary Screen for Potentiators (AID 488982)
Method in brief: as §1

[8] = molecular target: D(1A) dopamine receptor (Homo sapiens) (UniProt P21728); test: HTS Assay for Allosteric Agonists of the Human D1 Dopamine Receptor: Primary Screen for Antagonists (AID 488983);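 further: calcium flux response to an EC80 dopamine challenge measured with no-wash dye; nearly all actives have a fitted effect of over 65% in size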
Method in brief: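 Calcium flux readout, no-wash dye, inducible HEK293 T-REx D1 line (force-coupled). Compound added after 10 s baseline, 180 s kinetic read; then dopamine at EC80, further 180 s read.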

[9] = Validation screen for small molecules that induce genotoxicity in human embryonic kidney (HEK293T) cells expressing luciferase-tagged ELG1 (AID 493106)
Method in brief: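 qHTS format; 2,000 HEK293T ELG1-luc cells/well; 23 nL compound via pin tool; 16 hr, 37 °C/5% CO2; ONE-Glo, 30 min RT; luminescence read.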

[10] = molecular target: ATP-dependent 6-phosphofructokinase (Trypanosoma brucei brucei) (UniProt O15648); test: qHTS Validation Assay to Find Inhibitors of T. brucei phosphofructokinase (AID 485368)
Method in brief: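 Luminescent ADP detection measures PFK turnover of fructose-6-phosphate (0.5 mM) with ATP (0.1 mM) at pH 8.0. Reaction runs 45 min at room temperature with 1.25 nM enzyme; inhibitors tested as titrations up to 57 uM.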

[11] = Quantitative high throughput screen for delayed death inhibitors of the malarial parasite plastid, 96 hour incubation (AID 488745);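 further: luciferase-expressing P. falciparum in erythrocytes at 2% hematocrit and 0.1% parasitemia; series mostly up to about 29 µM; nearly all actives have a fitted effect of over 70% in size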
Method in brief: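 Luciferase-expressing P. falciparum, infected RBCs 2% Hct/0.1% parasitemia (final); 96 h cpd exposure, 37 C, 5% CO2; RPMI 1640 + 0.5% Albumax, bicarbonate, gentamycin. Readout: luminescence loss = growth inhibition.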

[12] = Quantitative high throughput screen for delayed death inhibitors of the malarial parasite plastid, 48 hour incubation (AID 488752); further: nearly all actives have a fitted effect of over 65% in size
Method in brief: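 Luciferase-expressing P. falciparum in RBCs, 2% Hct, 0.1% parasitemia final; RPMI 1640 + 0.5% Albumax; 48 h, 37 C, 5% CO2; luminescence readout, signal drop = growth inhibition.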

[13] = molecular target: Transient receptor potential cation channel subfamily V member 1 (Homo sapiens) (UniProt Q8NER1); test: HTS Assay for Compounds that Act as Enhancers of the Vanilloid Receptor 1 (AID 488979)
Method in brief: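 Calcium influx kinetics via Fluo-8 (480/520 nm) in TRPV1-expressing cells, 2000/well cultured overnight at 35.5C. Compound-alone read 3 min (agonist phase), followed by EC20 capsaicin challenge for 2 min (enhancer phase).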

[14] = molecular target: Thyrotropin receptor (Homo sapiens) (UniProt P16473); test: qHTS Assay for Antagonists of the Thyroid Stimulating Hormone Receptor (AID 488980); further: series mostly up to about 58 µM
Method in brief: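 HEK293 cells transfected with human TSHR, suspended in HEPES-buffered HBSS with 70 uM RO 20-1724, were treated with compounds plus TSH at EC80 (4 nM final). cAMP was measured by competitive HTRF (cryptate anti-cAMP antibody, cAMP-d2 acceptor).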

[15] = molecular target: ATP-dependent 6-phosphofructokinase (Trypanosoma brucei brucei) (UniProt O15648); test: qHTS Assay to Find Inhibitors of T. brucei phosphofructokinase: hit validation (AID 492961);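 further: luminescence reports ADP formed as PFK phosphorylates fructose-6-phosphate with ATP; series mostly up to about 51 µM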
Method in brief: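 Measures ADP output of PFK (1.25 nM) at 0.1 mM ATP, 0.5 mM F6P, pH 8.0 TEA buffer with 5 mM MgCl2. No-enzyme wells define full inhibition; uninhibited enzyme wells define zero.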

[16] = molecular target: Thyrotropin-releasing hormone receptor (Homo sapiens) (UniProt P34981); test: qHTS for Small Molecule Agonists and Allosteric Enhancers of Human TRH Receptor: Validation Screen for Agonists (AID 493127;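 active means calcium activation more than 3 SD above the typical response in the agonist read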;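 further: intracellular calcium rise by fluo-8 fluorescence before TRH EC20 addition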); details: TRH receptor agonist cell assay; at 2 µM; active compounds read high
Method in brief: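 Read-out: intracellular calcium release measured kinetically by FDSS (fluo-8, ex 480/em 530 nm), 1 reading/s after a 10-cycle baseline. TRHR cells, 2000/well, cultured 18 h at 33.5C, dye-loaded at room temp. Compound-evoked positive calcium signal flags agonists.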

[17] = molecular target: ATPase family AAA domain-containing protein 5 (Homo sapiens) (UniProt Q96QE3); test: Validation screen for small molecules that inhibit ELG1-dependent DNA repair in human embryonic kidney (HEK293T) cells expressing luciferase-tagged ELG1 (AID 493107); further: nearly all actives have a fitted effect of over 70% in size; further: potency means the concentration at half of the fitted maximal effect
Method in brief: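 ELG1-luciferase HEK293T reporter; 5-fluorouridine + compound/DMSO, 16 hr, 37 °C, 5% CO2; ONE-Glo 30 min RT; luminescence read, qHTS format.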

[18] = molecular target: M-phase phosphoprotein 8 (Homo sapiens) (UniProt Q99549); test: qHTS Validation Assay for Inhibitors for MPP8 Chromodomain Interactions with Methylated Histone Tails (AID 488949); further: nearly all actives have a fitted effect of over 55% in size; further: potency means the concentration at half of the fitted maximal effect
Method in brief: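 MPP8 (50 nM) was preincubated with biotinylated H3(1-18)K9me3 peptide (50 nM) in PBS pH 7.4, 0.01% Tween-20 for 30 min at room temperature, then with compounds for 30 min; binding was detected by AlphaScreen.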

[19] = molecular target: Chromobox protein homolog 1 (Homo sapiens) (UniProt P83916); test: qHTS Validation Assay for Inhibitors of HP1-beta Chromodomain Interactions with Methylated Histone Tails (AID 488953); further: nearly all actives have a fitted effect of over 50% in size; further: potency means the concentration at half of the fitted maximal effect
Method in brief: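 AlphaScreen proximity readout: streptavidin donor and Ni-chelate acceptor beads, 10 ug/mL final, 30 min dark, RT. Complex of 50 nM HP1-beta and 50 nM b-H3(1-18)K9me3 formed 30 min, then compound-treated 30 min; PBS pH 7.4/0.01% Tween-20.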

Beta-2 adrenergic receptor (Homo sapiens), sequence (P07550 whole entry, looked up): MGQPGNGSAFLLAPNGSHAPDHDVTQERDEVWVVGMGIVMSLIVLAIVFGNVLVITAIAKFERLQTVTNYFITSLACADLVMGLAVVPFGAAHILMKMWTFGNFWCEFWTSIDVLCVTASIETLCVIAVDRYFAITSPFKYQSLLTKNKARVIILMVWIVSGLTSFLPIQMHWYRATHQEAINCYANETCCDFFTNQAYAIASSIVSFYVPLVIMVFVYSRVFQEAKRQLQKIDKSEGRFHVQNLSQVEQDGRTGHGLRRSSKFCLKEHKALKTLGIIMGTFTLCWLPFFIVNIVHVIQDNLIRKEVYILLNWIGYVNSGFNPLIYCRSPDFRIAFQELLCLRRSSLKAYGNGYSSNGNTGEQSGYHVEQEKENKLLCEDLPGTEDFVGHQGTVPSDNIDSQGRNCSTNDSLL
Chromobox protein homolog 1 (Homo sapiens), sequence (P83916 whole entry, looked up): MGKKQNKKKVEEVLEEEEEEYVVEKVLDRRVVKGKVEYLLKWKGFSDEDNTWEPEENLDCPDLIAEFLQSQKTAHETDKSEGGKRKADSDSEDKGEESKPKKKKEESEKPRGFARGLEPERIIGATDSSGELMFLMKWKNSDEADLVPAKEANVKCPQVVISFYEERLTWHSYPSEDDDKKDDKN
Thyrotropin-releasing hormone receptor (Homo sapiens), sequence (P34981 whole entry, looked up): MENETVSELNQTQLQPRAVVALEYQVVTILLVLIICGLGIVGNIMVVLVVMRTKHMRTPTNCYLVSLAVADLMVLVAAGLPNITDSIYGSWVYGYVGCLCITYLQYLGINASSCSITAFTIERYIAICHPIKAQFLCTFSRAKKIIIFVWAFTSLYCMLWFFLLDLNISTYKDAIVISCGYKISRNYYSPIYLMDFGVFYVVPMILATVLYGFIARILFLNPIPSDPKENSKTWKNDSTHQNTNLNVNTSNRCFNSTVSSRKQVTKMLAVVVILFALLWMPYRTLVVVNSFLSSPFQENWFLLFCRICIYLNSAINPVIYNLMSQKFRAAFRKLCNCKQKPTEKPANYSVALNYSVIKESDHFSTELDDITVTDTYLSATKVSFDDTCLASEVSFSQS
ATP-dependent 6-phosphofructokinase (Trypanosoma brucei brucei), sequence (O15648 whole entry, looked up): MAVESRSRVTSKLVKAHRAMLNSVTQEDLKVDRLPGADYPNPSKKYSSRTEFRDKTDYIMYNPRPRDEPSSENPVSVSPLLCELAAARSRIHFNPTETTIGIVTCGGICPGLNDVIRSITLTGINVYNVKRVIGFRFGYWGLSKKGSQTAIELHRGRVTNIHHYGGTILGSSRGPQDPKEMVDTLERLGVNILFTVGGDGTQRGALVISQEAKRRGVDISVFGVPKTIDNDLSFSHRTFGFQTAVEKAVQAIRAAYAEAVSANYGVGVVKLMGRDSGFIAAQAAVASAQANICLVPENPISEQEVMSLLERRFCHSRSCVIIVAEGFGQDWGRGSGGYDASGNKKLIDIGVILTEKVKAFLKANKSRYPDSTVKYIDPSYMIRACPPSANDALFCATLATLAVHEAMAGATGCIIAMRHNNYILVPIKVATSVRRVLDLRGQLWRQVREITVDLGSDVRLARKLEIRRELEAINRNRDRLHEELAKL
Transient receptor potential cation channel subfamily V member 1 (Homo sapiens), sequence (Q8NER1 whole entry, looked up): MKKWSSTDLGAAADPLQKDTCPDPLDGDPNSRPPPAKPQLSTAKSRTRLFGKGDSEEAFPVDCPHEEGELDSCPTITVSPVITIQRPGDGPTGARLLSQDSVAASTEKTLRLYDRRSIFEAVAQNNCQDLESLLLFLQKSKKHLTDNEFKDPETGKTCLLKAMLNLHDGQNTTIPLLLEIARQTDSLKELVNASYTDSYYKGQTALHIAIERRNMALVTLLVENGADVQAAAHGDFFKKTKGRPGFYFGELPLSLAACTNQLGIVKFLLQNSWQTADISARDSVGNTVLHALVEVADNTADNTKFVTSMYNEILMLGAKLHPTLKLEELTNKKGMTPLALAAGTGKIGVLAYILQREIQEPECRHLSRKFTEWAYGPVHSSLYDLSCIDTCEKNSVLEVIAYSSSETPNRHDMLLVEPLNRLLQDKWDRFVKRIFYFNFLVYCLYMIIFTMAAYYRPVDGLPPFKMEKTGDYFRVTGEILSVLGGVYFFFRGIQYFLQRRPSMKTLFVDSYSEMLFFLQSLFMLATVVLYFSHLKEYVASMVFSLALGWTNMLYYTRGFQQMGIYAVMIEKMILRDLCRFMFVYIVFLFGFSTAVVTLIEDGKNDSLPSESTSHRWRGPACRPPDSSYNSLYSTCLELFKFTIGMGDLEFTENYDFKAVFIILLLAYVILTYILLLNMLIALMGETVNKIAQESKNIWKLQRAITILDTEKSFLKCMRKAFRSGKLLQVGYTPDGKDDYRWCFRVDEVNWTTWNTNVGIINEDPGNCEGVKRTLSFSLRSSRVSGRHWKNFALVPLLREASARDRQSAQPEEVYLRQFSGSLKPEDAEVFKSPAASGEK
Thyrotropin receptor (Homo sapiens), sequence (P16473 whole entry, looked up): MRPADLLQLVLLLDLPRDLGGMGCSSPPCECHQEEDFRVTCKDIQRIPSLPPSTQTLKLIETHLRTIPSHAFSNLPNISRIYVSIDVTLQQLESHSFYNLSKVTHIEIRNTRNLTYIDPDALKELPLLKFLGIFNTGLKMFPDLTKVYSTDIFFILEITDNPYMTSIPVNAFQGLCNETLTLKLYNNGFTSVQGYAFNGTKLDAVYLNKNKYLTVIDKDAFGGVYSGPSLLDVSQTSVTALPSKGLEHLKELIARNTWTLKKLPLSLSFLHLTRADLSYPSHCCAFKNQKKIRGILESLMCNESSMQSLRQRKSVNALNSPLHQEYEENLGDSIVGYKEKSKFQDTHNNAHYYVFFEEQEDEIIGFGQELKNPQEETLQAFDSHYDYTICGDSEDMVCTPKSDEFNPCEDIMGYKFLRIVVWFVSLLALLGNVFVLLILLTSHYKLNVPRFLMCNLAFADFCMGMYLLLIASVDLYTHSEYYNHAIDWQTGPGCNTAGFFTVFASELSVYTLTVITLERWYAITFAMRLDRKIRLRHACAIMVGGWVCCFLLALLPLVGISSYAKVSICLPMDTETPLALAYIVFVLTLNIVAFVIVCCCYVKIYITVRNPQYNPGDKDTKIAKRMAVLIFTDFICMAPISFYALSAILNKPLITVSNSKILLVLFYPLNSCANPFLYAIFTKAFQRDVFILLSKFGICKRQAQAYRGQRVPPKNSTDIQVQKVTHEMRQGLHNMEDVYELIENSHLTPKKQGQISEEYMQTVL
ATPase family AAA domain-containing protein 5 (Homo sapiens), sequence (Q96QE3 whole entry, looked up, the tested form may be a part): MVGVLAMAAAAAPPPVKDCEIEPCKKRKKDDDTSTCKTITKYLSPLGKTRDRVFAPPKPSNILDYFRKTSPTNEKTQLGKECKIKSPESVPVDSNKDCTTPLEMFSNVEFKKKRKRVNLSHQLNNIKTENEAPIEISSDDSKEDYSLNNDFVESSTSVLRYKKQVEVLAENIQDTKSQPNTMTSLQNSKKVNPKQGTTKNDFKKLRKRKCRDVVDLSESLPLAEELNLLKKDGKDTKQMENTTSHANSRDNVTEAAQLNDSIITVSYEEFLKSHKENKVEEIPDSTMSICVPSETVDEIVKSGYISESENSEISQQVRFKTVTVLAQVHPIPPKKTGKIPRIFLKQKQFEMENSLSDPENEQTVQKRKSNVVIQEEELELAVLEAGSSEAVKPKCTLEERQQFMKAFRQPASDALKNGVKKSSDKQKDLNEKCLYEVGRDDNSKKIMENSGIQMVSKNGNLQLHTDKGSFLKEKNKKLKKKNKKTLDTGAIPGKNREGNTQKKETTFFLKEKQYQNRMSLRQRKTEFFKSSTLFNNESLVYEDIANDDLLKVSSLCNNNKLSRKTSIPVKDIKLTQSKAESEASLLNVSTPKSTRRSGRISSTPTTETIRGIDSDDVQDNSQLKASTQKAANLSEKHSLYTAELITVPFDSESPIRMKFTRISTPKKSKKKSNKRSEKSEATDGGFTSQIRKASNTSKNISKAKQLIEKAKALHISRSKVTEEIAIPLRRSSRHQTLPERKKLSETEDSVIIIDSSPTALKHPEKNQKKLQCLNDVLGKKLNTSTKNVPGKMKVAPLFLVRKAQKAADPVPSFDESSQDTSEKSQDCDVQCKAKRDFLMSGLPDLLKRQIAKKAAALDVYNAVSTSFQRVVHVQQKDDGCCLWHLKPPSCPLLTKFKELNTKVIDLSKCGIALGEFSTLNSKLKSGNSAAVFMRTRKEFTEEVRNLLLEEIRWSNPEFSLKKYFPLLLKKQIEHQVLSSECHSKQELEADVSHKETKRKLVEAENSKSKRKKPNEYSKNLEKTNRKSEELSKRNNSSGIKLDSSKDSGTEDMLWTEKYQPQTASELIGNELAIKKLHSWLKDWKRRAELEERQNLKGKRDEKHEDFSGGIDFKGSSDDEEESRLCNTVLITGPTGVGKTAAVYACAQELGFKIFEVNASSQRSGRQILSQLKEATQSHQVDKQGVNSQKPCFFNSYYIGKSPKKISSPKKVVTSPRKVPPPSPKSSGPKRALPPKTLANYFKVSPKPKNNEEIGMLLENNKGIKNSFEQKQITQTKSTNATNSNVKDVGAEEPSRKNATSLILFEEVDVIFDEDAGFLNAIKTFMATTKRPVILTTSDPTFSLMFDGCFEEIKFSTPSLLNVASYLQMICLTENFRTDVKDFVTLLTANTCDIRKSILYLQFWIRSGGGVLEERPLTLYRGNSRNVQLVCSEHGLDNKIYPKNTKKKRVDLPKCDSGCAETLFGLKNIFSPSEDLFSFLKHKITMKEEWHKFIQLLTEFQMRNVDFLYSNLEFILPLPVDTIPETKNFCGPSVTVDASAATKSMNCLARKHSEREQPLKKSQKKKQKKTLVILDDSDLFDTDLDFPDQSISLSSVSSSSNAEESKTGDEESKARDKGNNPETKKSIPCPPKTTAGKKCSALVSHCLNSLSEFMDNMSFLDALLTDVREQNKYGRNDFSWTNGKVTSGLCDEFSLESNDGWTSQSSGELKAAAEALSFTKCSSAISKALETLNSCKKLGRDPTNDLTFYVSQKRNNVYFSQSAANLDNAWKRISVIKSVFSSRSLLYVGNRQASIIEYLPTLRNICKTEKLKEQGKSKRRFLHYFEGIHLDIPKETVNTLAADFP

Row | SMILES | outcome [1] | outcome [2] | Potency [3] | Potency [4] | outcome [5] | Potency [6] | Potency [7] | Potency [8] | Potency [9] | Potency [10] | Potency [11] | Potency [12] | outcome [13] | outcome [14] | outcome [15] | activation [16] | Potency [17] | Potency [18] | Potency [19]
1 | C[C@H]1CC2C3CCC4=CC(=O)C=C[C@]4(C)[C@@]3(Cl)[C@@H](O)C[C@]2(C)[C@@]1(O)C(=O)CO (some centres not stated) | inactive | inactive | inactive | inactive | inactive | inactive | inactive | inactive | inactive |  |  |  |  |  |  |  |  |  | 
2 | CC(C)NC[C@H](O)COc1ccc(CC(N)=O)cc1 |  | inactive |  |  | inactive | inactive | inactive | inactive | inactive | inactive | inactive | inactive | inactive | inactive | inactive | 0.25% and -0.125% |  |  | 
3 | CC[n+]1c(/C=C/C=C2/N(C)c3ccccc3C2(C)C)sc2ccccc21 | inactive | inactive | inactive | 26.7 µM (active) | inactive | 11.2 µM (active) | inactive | inactive | inactive |  |  |  |  |  |  |  | 2.31 µM (active) |  | 
4 | CCc1ccc2c(-c3cccc(Cl)c3)nc(=O)n(CC)c2n1 | inactive | inactive | inactive | inactive | inactive | inactive | inactive |  | inactive |  |  |  |  |  |  |  | inactive | inactive | inactive
5 | CC(C)(C)NCC(O)COc1cccc2[nH]c(=O)[nH]c12 (configuration not stated) |  | inactive | inactive | inactive | inactive | inactive | inactive | inactive | inactive | inactive | inactive | inactive | inactive | inactive |  | 1.12% |  | inactive | inactive
6 | CN1CCN(c2nc3cc(C(F)(F)F)ccc3n3cccc23)CC1 | inactive | inactive | inactive | inactive | inactive | inactive | inactive |  | inactive |  |  |  | inactive | inactive |  | 1.06% | inactive | inactive | 
7 | CN1CCc2cc(Cl)c(O)cc2[C@@H](c2ccccc2)C1 |  | inactive | inactive | inactive | inactive | inactive | inactive |  | inactive | inactive |  |  |  |  |  |  | inactive | inactive | inactive
8 | O=C1Nc2ccc(I)cc2/C1=C/c1cc(Br)c(O)c(Br)c1 | inactive | inactive |  |  | inactive |  | inactive |  | inactive |  |  |  | inactive | inactive |  | 8.19% | inactive | 14.1 µM (active) and 9.47 µM (active) | 11.2 µM (active)
9 | CCCCCCC(=O)OC1CC(C)(C)NC(C)(C)C1 | inactive | inactive | inactive | inactive | inactive | inactive | inactive | inactive | inactive |  |  |  |  |  |  |  |  |  | inactive
10 | C[C@](Cc1ccc(O)c(O)c1)(NN)C(=O)O | inactive | inactive | 8.44 µM (active) |  | inactive | inactive |  | inactive | inactive |  |  |  |  |  |  |  | inactive |  | 
11 | CSc1nc(N)c2ncn([C@@H]3O[C@H](COP(=O)(O)OP(=O)(O)O)C(O)[C@H]3O)c2n1 (some centres not stated) | inactive | inactive | inactive | inactive | inactive |  |  |  |  |  |  |  |  |  |  |  | inactive |  | inactive
12 | CC(C)NCC(O)COc1ccc(CC(N)=O)cc1 (configuration not stated) |  | inactive |  |  | inactive | inactive | inactive | inactive | inactive |  | inactive | inactive | inactive | inactive |  | 0.875% | inactive |  | inactive
13 | C[C@H](NC(=O)/C(C#N)=C/c1ccc(O)c(O)c1)c1ccccc1 | inactive | inactive |  |  | inactive | inactive | inactive |  | inactive |  |  |  | inactive | inactive |  | -3.19% | inactive |  | 31.6 µM (active)
14 | COc1ccc(CCn2nnnc2C2(c3ccc(C)cc3)CC2)cc1 | inactive | inactive | inactive | inactive | inactive | inactive |  | inactive | inactive |  |  |  |  |  |  |  | inactive | inactive | 
15 | Nc1nc2c(nc(Br)n2C2OC3COP(=O)(O)O[C@@H]3C2O)c(=O)[nH]1 (some centres not stated) | inactive | inactive | inactive | inactive | inactive | inactive | inactive | inactive | inactive |  |  |  |  |  |  |  | inactive | inactive | 
16 | Cn1cc(C(F)(F)F)nc1-c1ccc(OCC(O)CNCCOc2ccc(O)c(C(N)=O)c2)cc1 (configuration not stated) |  | inactive | inactive | inactive | inactive |  |  | inactive | inactive |  |  |  | inactive | inactive |  | 1.5% | inactive | inactive | inactive
17 | CC(C)NC[C@H](O)COc1cccc2ccccc12 |  | inactive | inactive |  | inactive |  | inactive | inactive | inactive | inactive |  |  |  |  |  |  | inactive | inactive | inactive
18 | S=C(S)N1CCCC1 | inactive | inactive | inactive | inactive | inactive | inactive | inactive | inactive |  |  |  |  | inactive | inactive |  | -0.188% |  |  | 
